The record followed here is PubChem BioAssay AID1347426 (Functional Genomics Laboratory (NCATS/FGL), 2020).

Out of some 31,000 sequences screened, about 1,400 (4.5%) were called active. The sample as a whole holds a higher share of actives than the screen did. Unmarked numbers belong to inactive results.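 How the source made its calls: active means median seed-adjusted z-score above 1 or below -1; inactive means the rest.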

A short description of the assay: Novel Modifiers of Survival Motor Neuron (SMN) Protein: Gene Identification via Genome-wide siRNA Screen. To be noted: HEK293T SMN2-luciferase reporter, siRNA knockdown, 72 h; actives lie on both sides. The source says: Spinal muscular atrophy (SMA) is the most common neuromuscular autosomal recessive disorder and one of the leading genetic causes of infant death. SMA results from mutations inducing loss of function or deletion in the survival of motor neuron-1 gene (SMN1), leading to deficiency of the survival motor neuron (SMN) protein. Although a second nearly identical gene, SMN2, is retained in humans, its expression primarily produces an aberrantly spliced isoform that is largely unstable and quickly degraded. We performed a genome-wide RNAi screen using a cell-based reporter assay to identify genes and pathways that modulate SMN protein stability. The screen identified over 200 genes that led to the greatest increase or decrease in luciferase expression.
Using HEK293T cells stably expressing a luciferase reporter that combines the promoter and splicing based cassettes in tandem with the major portion of the native SMN2 cDNA with luciferase, we performed a genome-wide RNAi screen to identify modulators of SMN protein levels. Luciferase is expressed when full-length SMN protein is generated with luminescence signal proportional to SMN protein levels. Our luciferase-based reporter assay was used to screen Ambion Silencer Select Human Druggable Genome siRNA library (10418 genes, 3 unique siRNAs per gene) using lipid-based reverse transfection.
Briefly, 1 pmol of each siRNA was spotted to a well of a 384-well plate (Corning, Corning, NY) and 20 microL of serum-free DMEM containing […] of Lipofectamine RNAiMax (Life Technologies, Carlsbad, CA) was then added to each well. Transfected cells were maintained at 37 degrees C in 5% CO2 for 72 hours, 20 microL of ONE-Glo Reagent (Promega) was added to wells for luciferase quantification. Raw luminescence reads were normalized to Ambion(R) Silencer(R) Negative Control #2 siRNA, then log10 transformed. A robust statistical measure of median absolute deviation (MAD) to standardize siRNA activities from each screen. Common Seed Analysis was used to help prioritize clean hits as opposed to those appearing to arise from seed based off-target effects. Candidate modulators were defined as the genes having a MAD score greater than 1.0 or less than -1.0.
On the technique in general: In a reporter assay the amount or activity of a reporter protein is the signal.
With CCCUUACCCAAAACGAGAATT against CDK8, the median seed-adjusted z-score is -1.47 (active).

As for GAUGAGUGCUGCUUCCGGATT against IGF1, the median seed-adjusted z-score is 0.559. With CGAGACUACUAAAGAAACATT against DDX18, the median seed-adjusted z-score was 0.241. For the sequence GGACUUACCUUCAACCAAUTT against RSF1, the median seed-adjusted z-score is 0.

Regarding GGAACAGCUUAAGAUUGAATT against GNG3, the median seed-adjusted z-score was -0.186. As to GGUUCUUGCUUACACUCUUTT against ESSPL, the median seed-adjusted z-score was 0.328. As for CCAAUGCUGUGACUUUCGATT against KIFC3, the median seed-adjusted z-score was 0.54. Consider GCGUGUCAGCUGUUCAUUATT against OSBPL5, for which the median seed-adjusted z-score was 0.638.

Turning to GCUUCAUUGAGUACGAGAATT against PUF60, the median seed-adjusted z-score is 2.26 (active). Next, UGAUCAUUGUCCCUACAGATT against SERPINA3: 0.125. On to GAAGAGCAGUGUACCAUCATT against STARD8, for which the median seed-adjusted z-score is -0.135. On to GAAUGAUGUUGACAUGAGUTT against SSR1, for which the median seed-adjusted z-score was -0.434. Next, CCUCGACCCUGUUUCUUAUTT against ARL4D: -0.523; GAUGGGUUCUUGAACAUAUTT against EXOG: 0.746; GGAGGAAGGUCUCAACGUATT against TCFL5: 1.52 (active).

With GCCGCAACAUGGAAGUACATT against MAPK8IP3, the median seed-adjusted z-score was 0.734. As to CAGUGUUAAUGACCGAAGATT against EIF4G1, the median seed-adjusted z-score was -0.978. Take GGAAACGACCUGUCAAAGATT against PHAX: the median seed-adjusted z-score is -0.0716.

Consider CAAUCGUCAUAAUGUCUAUTT against A2M, for which the median seed-adjusted z-score was -1.96 (active). As for GUUCAGCACUCAUUAGACATT against ZNF17, the median seed-adjusted z-score was 0.579. Consider GAUGUAACAUUGACAUUGATT against NOTCH2, for which the median seed-adjusted z-score was 0.000598. GUUCAUCUCUUGUAAGGAUTT against CABP5: the median seed-adjusted z-score is 0.372. For GAUCCUAUCGUAGACAUGATT against ZNF440, the median seed-adjusted z-score is 0.208. Next, GCAUCGCAAGAGCUGCAAATT against DPYD: -0.112; GAUGGAUACCUCUACCUGATT against ZNF593: 0.215.

For the sequence GCUCAUUGGUACAAUGUCATT against POLE, the median seed-adjusted z-score is -1.55 (active). Regarding GACCCAUACAGAAAGUAGATT against SSR1, the median seed-adjusted z-score was -0.434. Next, GAAUCAAGACAAACCCGAATT against TTN: 0.872; CAGCACUAUUAGACAGGAATT against ZBTB40: 0.187. GCAUGAACUGAAACCCAAUTT against SMURF1: the median seed-adjusted z-score was -1.4 (active). For CUGUUUAAGCGAUGACAAATT against CFL2, the median seed-adjusted z-score was -0.148. Next, CAUCAAUGACUCACCCUUUTT against RTN4R: -0.536; CAACACCGCCCACAACAAATT against TRIM25: 0.859. Next, GCACGUACCGCUUCGAAAATT against SLC4A10: 0.026. Next, GGAUUCUAAGUACAGAGAATT against ZNF323: -0.319; GAUAGUGACAGGUUAAUGATT against TIGD6: -0.443. On to GACGAAUCACUGCAGUUUATT against GOSR2, for which the median seed-adjusted z-score is -1.25 (active). Next, GGAGAGAGCUCUCACAUCUTT against PPT1: 0.727; CCAUCGGACUGACAGUGAATT against COPZ1: -1.02 (active); CAAGGAGUUUUACCCAGUATT against CYP4Z1: -0.139. In the case of CCUGGAAACUACAAGCCCATT against SIRT3, the median seed-adjusted z-score is -0.341.

For the sequence GGGUUUUUGCGCUUCAAAATT against GALNAC4S-6ST, the median seed-adjusted z-score is 0.218.

Turning to GCAUACAUAUGGUAUAGCATT against DDX20, the median seed-adjusted z-score was -0.0137.

Consider GGUUUUAACUGGAACUGGATT against HIF1AN, for which the median seed-adjusted z-score is -0.0315. As for GCAACGAUCACCUAAAUUATT against NOP2, the median seed-adjusted z-score is 1.15 (active). GCACAAGUGCUGAGCCAGATT against LENG9: the median seed-adjusted z-score was 0.607. Next, GAGAAGUCGAGGCUCUUUATT against WNT6: 0.027; GCGUGAUCCUUGCCUCUAATT against GDPD4: 0.0109; CAACUUCUCCGUAGCAGAATT against AKT2: 0. Turning to GCAGAAUAACCUCCAGUAUTT against SLC35A2, the median seed-adjusted z-score is 1.06 (active). Next, CCGCAGAUCCUGUAGACUATT against PARD3B: 0.306; GAAUAGACCUGAAGACAAATT against CFLAR: -0.413; GAAGGGUGAUUCUAAUAUUTT against GPR174: -0.324.

In the case of GGUAUCACCUAUACAGAAATT against FKBP11, the median seed-adjusted z-score was -0.085.
